ST2 IL33 inh = IL1RL1 inhibition. 78,000 compounds, 2.3% hits. Q01638. inhibition, % for hits at 17 µM. AlphaLISA ST2-Fc/biotin-IL-33 interaction, 1 h; in the data active = inhibition above about 30%
Target sequence (Q01638 whole entry, looked up): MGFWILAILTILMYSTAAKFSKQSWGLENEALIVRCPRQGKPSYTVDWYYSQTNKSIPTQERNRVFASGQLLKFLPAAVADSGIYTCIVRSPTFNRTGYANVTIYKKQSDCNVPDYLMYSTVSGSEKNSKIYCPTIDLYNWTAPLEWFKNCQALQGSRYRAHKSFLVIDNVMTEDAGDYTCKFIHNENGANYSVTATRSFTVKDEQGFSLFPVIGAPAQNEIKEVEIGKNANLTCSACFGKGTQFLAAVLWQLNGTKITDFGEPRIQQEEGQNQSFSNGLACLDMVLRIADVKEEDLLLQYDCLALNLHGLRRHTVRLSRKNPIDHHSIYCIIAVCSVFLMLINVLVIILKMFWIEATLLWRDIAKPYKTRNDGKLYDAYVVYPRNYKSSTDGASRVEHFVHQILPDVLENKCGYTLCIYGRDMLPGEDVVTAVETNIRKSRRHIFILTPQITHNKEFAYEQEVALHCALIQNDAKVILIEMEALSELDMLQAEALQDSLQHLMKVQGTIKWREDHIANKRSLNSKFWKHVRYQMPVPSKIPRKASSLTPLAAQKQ
* = called active by the depositor; i = inactive. Only a selection was taken, and hits are over-represented in it overall.

SMILES | ST2 IL33 inh
Cc1ccccc1/C=C1\Sc2ccccc2N(CC(=O)NC(C)c2ccccc2)C1=O (stereo not drawn) | 32.0%*
COc1cc(C=O)ccc1OCc1ccc(Cl)cc1Cl | i
Cn1c(=O)c(Cc2ccccc2F)nc2ccccc21 | i
CN1C[C@@H](NC(=O)c2ccccc2)C[C@H]1c1nc(-c2ccc(F)cc2)no1 | i
Cc1ncc(-c2c(-c3ccccc3)ncn2C)[nH]1 | i
COc1cc(/C=C2\C(=O)N(c3ccc(C(=O)O)cc3)N=C2C)cc(Cl)c1O | i
CC(C)NC(=O)CCS(=O)(=O)c1cccc2nonc12 | i
Clc1cccc(CN2CCOCC2)c1Cl | i
COC(=O)C1=C(NC(=O)c2cc(Cl)ccc2Cl)CCS1 | i
CCc1ccccc1OCCN(C)C(=O)C1CCS(=O)(=O)CC1 | i
CCCCNC(=O)Cn1cnc2c1c(=O)n(C)c(=O)n2C | i
O=C(CC1(O)C(=O)Nc2ccc(Br)cc21)c1cccc([N+](=O)[O-])c1 (stereo not drawn) | i
CC(=O)Nc1ccc(-c2nc3cc4sc(-c5ccc(NC(C)=O)cc5)nc4cc3s2)cc1 | i
Cc1cc(C)c(OCC(=O)Nc2ccc(S(=O)(=O)Nc3ncccn3)cc2)c(C)c1 | i
CN(C)CCN(Cc1ccccc1)Cc1c(F)cccc1Cl | i
Cc1cc2c(c(=O)[nH]1)C(=O)O/C2=C\c1cccs1 | i
O=c1oc2ccccc2c(NC2CCCC2)c1[N+](=O)[O-] | i
CCOc1ccc(S(=O)(=O)Nc2cccc([N+](=O)[O-])c2)c2cccnc12 | i
CCCC(=O)Oc1ccc2c(=O)c(Oc3cc(C)cc(C)c3)coc2c1 | i
CCOc1ccc(C(=O)Nc2cccc(OCc3cc(=O)n4cc(Cl)ccc4n3)c2)cc1 | 31.0%*
N#C/C(=C\c1ccc(-c2cccc(C(F)(F)F)c2)o1)C(=O)O | i
CCCc1cc(C(=O)Nc2c(C)nn(Cc3ccccc3Cl)c2C)no1 | i
CC1(C)CC(=O)C(C(C2=C(O)CC(C)(C)CC2=O)c2ccc(F)cc2)C(=O)C1 (stereo not drawn) | i
COc1ccc(/C=C2\CCC/C(=C\c3ccc(OC)c(OC)c3)C2=O)cc1OC | 30.0%*
C=CCNc1nc(-c2ccc([N+](=O)[O-])cc2)nc2ccccc12 | i
SMILES | ST2 IL33 inh
CCOC(=O)C1=C(C)N=C2SCCC(=O)N2C1c1ccc(OCC)c(OCC)c1 (stereo not drawn) | i
COc1ccc(C(=O)N2C[C@@H]3C[C@H](C2)c2ccc(NC(=O)c4ccncc4)c(=O)n2C3)cc1 | i
COc1cc(NS(=O)(=O)c2ccc(Cl)cc2)c(OC)cc1NC(=O)c1ccccc1 | i
COC(=O)c1c(C)oc2ccc(OCc3ccccc3)cc12 | i
c1cc2c(-c3ccc(CN4CCOCC4)cn3)cc(NC3CCCC3)nc2[nH]1 | i
O=C(c1cn(-c2ccccc2)nn1)N(Cc1cnn(-c2ccccc2)c1)C1CC1 | i
CCOC(=O)C1=C(N)OC2=C(C(=O)CC(c3ccccc3)C2)C1c1ccc(F)cc1 (stereo not drawn) | i
C=CCOc1ccc(C2C(C(=O)OCCOC)=C(C)N=C3SCCC(=O)N32)cc1 (stereo not drawn) | i
O=C(NC1CCCCCCC1)C1c2ccccc2C(=O)N1CCCN1CCOCC1 (stereo not drawn) | i
c1cc(Nc2cccc3nccnc23)c2nccnc2c1 | 40.0%*
COc1ccc(C(O)=Cc2nc3cc(C)ccc3oc2=O)cc1OC | i
CC1CCCC(NC(=O)CN2C(=O)/C(=C/c3ccccc3F)Sc3ccccc32)C1C (stereo not drawn) | 32.0%*
CSc1nc(O)cc(=O)n1-c1ccccc1 | i
N#Cc1ccc(Oc2ccccc2N2C(=O)c3ccccc3C2=O)cc1 | i
CCC(=O)Nc1c(C(=O)Nc2cccc(F)c2)oc2ccccc12 | i
Cc1ccc2nsnc2c1NC(=O)COc1ccccc1[N+](=O)[O-] | 32.0%*
COc1ccc(C(=O)c2c(NC(C)=O)c(C#N)c(C)n2-c2ccccc2)cc1 | i
Cc1cc(Br)c2c3c(c(N)c(=O)[nH]c13)-c1ccccc1C2=O | 45.0%*
CCCOc1ccccc1C1CC(=O)C2=C(C1)Nc1ccccc1NC2c1ccc(OC)cc1 (stereo not drawn) | i
Cn1c(=O)c2c(nc(SCc3ccc(C(C)(C)C)cc3)n2C)n(C)c1=O | i
COc1ccc(Cc2noc(CN3CCN(c4nc5ccccc5s4)CC3)n2)cc1OC | i
N#Cc1cccc(NC(=O)N[C@H]2[C@H](O)[C@@H](N3CCCC3)[C@@H]3OC[C@H]2O3)c1 | i
COc1cccc(O)c1-c1cc(=O)c2c(O)c(OC)c(OC)c(OC)c2o1 | i
N#Cc1c(N)nc2c(c1-c1cccc(Br)c1)CCCCC2 | i
CCN(CC)S(=O)(=O)c1ccc(C)cc1 | i
SMILES | ST2 IL33 inh
O=C(NCc1cccs1)N1CCOC(c2ccc(Cl)c(Cl)c2)C1 (stereo not drawn) | i
COc1ccc(/C=C2/OC(=O)c3c2cc(C)[nH]c3=O)cc1OC | i
CSCc1ccc(C(=O)NC(c2cccnc2)c2cc(C)ccc2C)o1 (stereo not drawn) | i
CN(C)c1ccc(C(C2=C(O)CC(C)(C)CC2=O)C2C(=O)CC(C)(C)CC2=O)cc1 (stereo not drawn) | i
CCCc1nnc(C[C@@H]2C[C@@H](C(C)C)[C@H](CN3CCN(C)CC3)C=C2C)o1 | i
CC(C)(C)C1=CC(=O)c2c(ccc(C(C)(C)C)c2O)C1=O | 65.0%*
Cc1ccc(-n2c(CN3CCNCC3)nc3cccnc32)cc1 | i
COc1ccc(C(=O)Nc2cccc(C(=O)O)c2)cc1 | i
O=c1oc(-c2ccccc2)nc2c1C1(CCCC1)Cc1ccccc1-2 | 48.0%*
CC1=NN(c2ccc(F)cc2)C(=O)/C1=C/c1ccc(N(C)C)c([N+](=O)[O-])c1 | i
COc1cc(/C=C2\C(=O)N(c3ccccc3)N=C2C)cc(Br)c1O | i
OCCCn1c(-c2ccccc2)csc1=Nc1ccccc1 | 61.0%*
C=C(C)CN(CC)Cc1ccc(-c2ccccc2[N+](=O)[O-])o1 | 33.0%*
Nc1nnc(/C=C/c2cccc([N+](=O)[O-])c2)s1 | i
CC(C)Oc1cccc(C(=O)Nc2ccc(Oc3ccc(Cl)cc3)cc2)c1 | i
COc1ccc(/C=C2/SC(=O)N(CC(=O)Nc3cc(C)on3)C2=O)cc1OC | 35.0%*
O=c1c2c[nH]c3ccccc3nc-2c2ccccc12 | 42.0%*
O=C(c1ccc(Cl)cn1)N1C[C@@H]2C[C@H](C1)[C@@H]1CCCC(=O)N1C2 | i
Cc1cc(-c2ccccc2)c(C#N)c(N)n1 | i
CN(C)C(=O)c1ccc2c(c1)NC(=O)C1CCCCN21 (stereo not drawn) | i
COc1ccc(-n2c(N)c(C#N)c3nc4ccccc4nc32)c(OC)c1 | 32.0%*
Cc1occc1C(=O)N1CCCC(O)(CO)CC1 (stereo not drawn) | i
COc1ccc(C(=O)O/N=C(/N)c2cccnc2)cc1 | i
CCOC(=O)c1c(C)n(-c2ccc(OC)cc2)c2c1cc(O)c1ccccc12 | i
CCn1c(SCC(=O)Nc2ccc(Br)cc2)nc(O)cc1=O | i

Bioassay records from PubChem BioAssay.
